DT40 TDP1 CPT: DT40-hTDP1 cell growth loss with CPT; actives 12% (n = 420,000); chicken DT40 Tdp1-/-;hTDP1 cells + 20 nM CPT, ATP luminescence, 48 h; AID 686979; Potency, µM (titrated, usually from 46.2 µM), for inactives: top-dose activity change, negative = growth inhibition, actives largely listed as inhibitors; also: potency is read from the fitted curve at half-maximal effect; nearly all actives have a fitted effect of over 55% in size
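Chicken DT40 Tdp1-/- cells stably complemented with human TDP1 were seeded at 400 cells/well in medium containing 20 nM camptothecin, exposed to pin-transferred compounds, and grown at 37 °C for at least 48 hr. Viability was read as ATP luminescence.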
HT1080 IDH1KD tx: toxicity to HT-1080 IDH1 knockdown cells (counter line); actives 2% (n = 360,000); HT-1080 IDH1 knockdown viability, ATP luminescence, 48 h; Potency, µM (series often up to 46.1 µM), inactives show at the top dose activity, negative = toxicity, actives largely listed as cytotoxic;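 also: potency is read from the fitted curve at half-maximal effect; 0% = DMSO wells and -100% = cell-free medium wells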
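Knockdown cells (IDH1KD HT-1080) received compounds 2 h after plating at 750 cells/well and were kept 48 h at 37 °C in 5% FBS RPMI. A CellTiter-Glo luminescence read gave % activity for curve fitting.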
HT1080NT lethal: kills 2HG-producing HT-1080-NT fibrosarcoma cells. actives 1.6% (n = 360,000). AID 686970. Potency, µM (doses to about 46.1 µM), for the others: at the highest dose activity, negative = less viability, actives largely listed as cytotoxic. HT-1080-NT fibrosarcoma viability, CellTiter-Glo ATP luminescence, 48 h;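 also: NT is the 2HG producing partner of a matched IDH1 knockdown line; potency is read from the fitted curve at half-maximal effect; 0% = DMSO-treated cells and -100% = media-only wells without cells; nearly all actives have a fitted effect of over 55% in size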
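Fibrosarcoma NT cells, 750 per well in 5% FBS RPMI, were exposed to compound for 48 hours. Viability: CellTiter-Glo luminescence.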
12-LOX inh: ALOX12 (human) lipoxygenase inhibition. actives 1.1% (n = 580,000). purified 12hLO, xylenol orange hydroperoxide absorbance. Potency, µM (top dose mostly 108 µM), for the others: at the top dose activity change, negative = inhibition, most hits filed as inhibitors; also: potency is read from the fitted curve at half-maximal effect
Target sequence (P18054 whole entry, looked up): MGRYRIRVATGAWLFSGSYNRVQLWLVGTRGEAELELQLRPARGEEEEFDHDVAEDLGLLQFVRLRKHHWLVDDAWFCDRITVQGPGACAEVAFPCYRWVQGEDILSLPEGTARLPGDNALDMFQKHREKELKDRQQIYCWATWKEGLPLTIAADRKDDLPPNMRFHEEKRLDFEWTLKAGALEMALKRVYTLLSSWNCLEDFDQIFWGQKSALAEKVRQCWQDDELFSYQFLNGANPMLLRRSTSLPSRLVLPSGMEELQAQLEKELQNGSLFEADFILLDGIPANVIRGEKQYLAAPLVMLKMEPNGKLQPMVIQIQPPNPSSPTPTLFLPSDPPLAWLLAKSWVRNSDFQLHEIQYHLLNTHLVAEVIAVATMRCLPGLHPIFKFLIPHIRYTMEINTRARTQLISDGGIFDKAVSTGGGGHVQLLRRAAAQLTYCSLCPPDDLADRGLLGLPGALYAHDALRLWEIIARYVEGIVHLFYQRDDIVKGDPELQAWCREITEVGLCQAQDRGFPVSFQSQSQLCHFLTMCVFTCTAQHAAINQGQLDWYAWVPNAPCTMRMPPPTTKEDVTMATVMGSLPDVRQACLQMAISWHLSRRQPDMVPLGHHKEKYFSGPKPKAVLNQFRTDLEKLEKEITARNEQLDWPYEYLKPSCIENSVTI
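Purified human 12hLO (150 nM final) in 25 mM Hepes, 0.01% Triton X-100, pH 7.0 was preincubated 15 min at room temperature with compound. Then 40 uM arachidonic acid was added, 30 min. Hydroperoxide was read by Fe-XO absorbance ratio 573/405 nm.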
DT40 TDP1 no CPT: qHTS for Inhibitors of human tyrosyl-DNA phosphodiesterase 1 (TDP1): qHTS in cells in absence of CPT. DT40 Tdp1-/- hTDP1 cells, no CPT, ATP luminescence, 48 h. Potency, µM (series often up to 46.2 µM), inactives show at the highest dose activity change, negative = growth inhibition, most hits filed as inhibitors. actives 15% (n = 420,000). AID 686978, 2013; also: potency is read from the fitted curve at half-maximal effect; nearly all actives have a fitted effect of over 55% in size
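Growth of hTDP1-complemented DT40 Tdp1-knockout cells is measured by ATP luminescence after at least 48 hr compound exposure at 37 °C, with DMSO substituting for the 20 nM CPT used in the parallel screen.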
IL-1B inflam inh: inhibitors of inflammasome signaling (IL-1 beta secretion). THP-1 LPS/ATP IL-1B secretion, AlphaLISA, 16 h; active compounds read low. activity change, % at 57.5 µM. actives 4.7% (n = 360,000). AID 743279; in the data active = activity change below about -50%; inconclusive = mostly about -30% to -49%
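THP-1 cells pretreated 1 hr with compounds (up to 57.5 uM final), then stimulated with LPS (250 ng/mL final) plus ATP (1.25 mM final); secreted IL-1B measured by AlphaLISA after 16 hr, decreased signal indicating inhibition.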
* marks the source's active call; other numbers are inactive results; u = inconclusive; x = no result shown; ! = repeats disagree; [ ] = another dose, or the depositor's remark. The sample as a whole holds a higher share of hits than the screen did. Unless noted, calls follow the shape of the dose curve; as a rule, active = well fitted curve in the direction sought with a large enough effect; inconclusive = small, poorly fitted or top-dose-only effect, or another doubt; inactive = no such curve, though single readings can be large; an effect the other way counts as inactive or inconclusive. Unless noted, % is scaled to controls: 0 for no effect and ±100 for the full control effect.

SMILES | DT40 TDP1 CPT | HT1080 IDH1KD tx | HT1080NT lethal | 12-LOX inh | DT40 TDP1 no CPT | IL-1B inflam inh
COc1cc2c(cc1O)C[C@H]1c3c(cc(O)c(OC)c3-2)CCN1C | -2.5% | 2.2% | 22.3% | -19.6% | -2.3% | 0.2
c1ccc(CNC2(c3nnnn3-c3ccccc3)CCCCC2)cc1 | x | x | x | 14.7% | x | x
Cc1nccc2c1[nH]c1ccccc12 | u | -13.8% | -19.2% | u | 23.7µM*! | -26.3
COc1cc(C(=O)NN=Cc2ccc(N(CCCl)CCCl)cc2)cc(OC)c1OC | u | 4.11µM* | u | 8.3% | u | 54.4
COC(=O)C1=C(c2ccc(OC(F)(F)F)cc2)C[C@@H]2CC[C@H]1N2C(=O)N1CCC(C)CC1 | 6.51µM* | u | u | 1.9% | 5.8µM* | 0.0
O=C1NC(=O)C(CCc2ccncc2)(CCc2ccncc2)C(=O)N1CCc1ccccc1 | -0.6% | -1.7% | 16.9% | -34.3% | -22.4% | 13.3
O=[S+]1([O-])NC2(CCN(Cc3ccoc3)C2)COc2ccncc21 (configuration not stated) | x | x | x | 2.0%[6.33 µM] | x | x
CCOC(=O)[C@]12Cc3cc(Cl)ccc3[C@H]1N(C(C)C)C(=O)c1ccccc12 | 2.59µM* | 3.26µM* | 4.61µM* | u | 3.26µM* | x
FC(F)(F)c1ccc2c(c1)N(CCCN1CCN(CCCl)CC1)c1ccccc1S2 | 8.2µM* | u | u | u | 8.2µM* | -116.2*
CCc1ccc(-c2nc(CSCC(=O)N3CCN(c4ccc(F)cc4)CC3)c(C)o2)cc1 | 20.6µM* | x | x | -17.0% | u | x
CCN(CC)C1=NC(=[N+](CC)CC)c2ccccc21 | 0.651µM* | 12.6µM* | u | -0.2% | 0.411µM* | u
CCCC1=Nc2cc(C(=O)NCCc3ccc(OC)cc3OC)ccc2Sc2ccccc21 | 18.4µM* | x | x | -1.9% | u | x
O=c1c2ccccc2nc(Cc2ccccc2)n1-c1ccccc1O | -6.3% | -0.7% | -28.7% | 9.2% | -20.3% | -27.2
OCCN1CCN(CCCN2c3ccccc3Sc3ccc(C(F)(F)F)cc32)CC1 | 16.4µM* | 23.1µM* | 13µM* | u | 18.4µM* | -56.7*
Cn1cccc1/C=C1/C(=O)NC(=S)N(Cc2ccc(F)cc2)C1=O | 3.66µM* | -7.2% | -25.8% | 10µM* | 2.59µM* | u
OC[C@H]1O[C@@H](n2cnc3cc(Cl)c(Cl)cc32)[C@H](O)[C@@H]1O | u | u | u | 9.3% | 14.6µM* | -69.5*
C[C@]12CC[C@H]3[C@@H](CC[C@]4(O)C[C@@H](O)CC[C@]34C=O)[C@@]1(O)CC[C@@H]2C1=CC(=O)OC1 | 7.31µM* | 0.651µM* | 1.16µM* | 6.3% | 5.17µM* | -66.9*
CN1CCc2cc(O)cc3c2[C@H]1Cc1ccc(O)c(O)c1-3 | 1.64µM* | 5.8µM* | 8.2µM* | u | 2.59µM* | -17.4
COc1ccc(OC)c(CN2CCN(C(=O)Cc3ccccc3)CC2)c1 | -20.8% | -1.1% | -12.7% | u | -3.4% | 5.4
CC[C@]1(O)CC(O[C@@H]2CC(N(C)C)C(O)C(C)O2)c2c(cc3c(c2O)C(=O)c2c(O)cccc2C3=O)C1C(=O)OC (some centres not stated) | 0.82µM* | x | x | x | 0.581µM* | x
CNCCc1ccc(OC)c(OC)c1 | -27.5% | 0.0% | -5.9% | 43.7% | -18.3% | -19.3
CN1[C@@H]2CC[C@H]1CC(O[C@@H](c1ccccc1)c1ccc(Cl)cc1)C2 (some centres not stated) | 2.66µM* | x | x | 54.4% | 4.22µM* | x
O=C(Nc1ccc(F)cc1)Oc1ccc[nH]c1=O | u | 20.6µM* | u | u | u | u
Cc1ncc2c(n1)C[C@@H]1CC[C@H]2N1S(=O)(=O)c1ccc2c(c1)OCCO2 | x | x | x | -15.2% | x | x
Cc1ncc2c(n1)C[C@@H]1CC[C@H]2N1C(=O)c1ccc(C(C)C)cc1 | x | x | x | 29.8% | x | x
SMILES | DT40 TDP1 CPT | HT1080 IDH1KD tx | HT1080NT lethal | 12-LOX inh | DT40 TDP1 no CPT | IL-1B inflam inh
O=C(O)C1=NOC2CN(Cc3cncs3)CC12 (configuration not stated) | x | x | x | 12.6µM* | x | x
c1ccc(C2=NOC3(CCCN(Cc4ccccn4)C3)C2)cc1 (configuration not stated) | x | x | x | -7.4%[6.33 µM] | x | x
COC(=O)C1=C(c2ccc(OC(F)(F)F)cc2)C[C@@H]2CC[C@H]1N2C(=O)NCCO | -13.2% | 10.3% | 19.4% | 28.2% | -25.8% | 5.7
Cc1noc(C(=O)Nc2sc3c(c2C#N)CCC3)c1Cl | u | -12.9% | -4.3% | u | u | 31.8
O=C1Nc2ccccc2/C1=C/c1cnc[nH]1 | u | u | -6.7% | 18.8% | 18.4µM* | -25.1
COc1ccc(-c2cnnn2-c2ccc(NC(=O)c3ccc(S(=O)(=O)N(C)C)cc3)cc2)cc1 | 20.6µM* | x | x | 4.3% | 18.4µM* | x
CC(C)CCN(N=O)[C@@H](Cc1ccccc1)CN(N=O)[C@@H](Cc1ccccc1)CN(C)N=O | u | -23.4% | -7.1% | 12.2% | u | u
CC1=C(C(=O)Nc2ccccc2)C(c2ccc(C)cc2)N=C(Nc2nc3ccccc3o2)N1 (configuration not stated) | 18.4µM* | 11.2µM* | u | u | u | -12.5
NC(=O)CN1C(=O)CO[C@H]2CN(Cc3ccccn3)C[C@H]21 | x | x | x | 83.1%[176 µM] | x | x
NC1(c2ccccc2)CCC1 | x | x | x | -0.2% | x | x
CC(=O)c1cccc(NC(=O)NC[C@H]2C[C@@H]3CCN2C[C@@H]3c2cc(-c3cccs3)nc(C)n2)c1 | x | x | x | 68.4% | x | x
COC(=O)C1=C(c2ccccc2OCc2ccccc2)C[C@@H]2CC[C@H]1N2C(=O)NCc1cccc(C(F)(F)F)c1 | u | -9.7% | -17.2% | 9.2% | 16.4µM* | -9.5
COc1ccc(-c2c(C#N)c(N)nc3c2c(=O)nc2sccn23)cc1OC | x | x | x | -26.5% | x | x
O=[N+]([O-])c1ccnc(N2CC3CCC(C2)N3CC(F)(F)F)c1 | x | x | x | -5.6%[6.33 µM] | x | x
CN1C(=O)CN=C(c2ccc(Cl)cc2)c2cc(Cl)ccc21 | 12.3% | u | u | -29.4% | u | -20.7

Screens from PubChem BioAssay.
